Measured values as given in PubChem BioAssay (EPA / NIEHS).
“And” between values parts separate entries of the source, which are not always exact repeats. Equal values may be shown once. The source made the active and inactive calls. Rule for the calls: active = hit-call score of the fitted dose curve at least 0.9, where 1 is the maximum; inactive = score below 0.9.

read-out: Monocyte Chemoattractant Protein-1 (MCP1), CCL2 (gene 6347); assay: BSK_3C_MCP1: BioMAP Diversity Plus: 3C Assay for Monocyte Chemoattractant Protein-1 (MCP1) Biomarker Activity (AID 2283017); details: primary human endothelial cells (HUVEC); actives raise or lower the signal
In short: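 Primary human umbilical vein endothelial cells (3C system) were exposed to test chemical for 24 h, after which MCP-1 was quantified by ELISA. Activity was fitted bidirectionally against DMSO as negative control and baseline.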

Structure (SMILES)	outcome	AC50
COC1=CC(=O)C[C@@H](C)[C@]12Oc1c(Cl)c(OC)cc(OC)c1C2=O	inactive	–
CCCCc1oc2ccccc2c1C(=O)c1cc(I)c(OCCN(CC)CC)c(I)c1	–	21.6 µM (active)
Oc1c(Cl)cc(Cl)cc1Sc1cc(Cl)cc(Cl)c1O	–	36.2 µM (active) and 35.9 µM (active)
Cc1ccc(C(=O)c2ccccc2)cc1	–	4.38 µM (active)
CN(CCO)S(=O)(=O)C(F)(F)C(F)(F)C(F)(F)C(F)(F)C(F)(F)C(F)(F)C(F)(F)C(F)(F)F	inactive	–
OCC(CO)(CBr)CBr	inactive	–
CC[N+](CC)(CC)Cc1ccccc1	inactive	–
O=P(O)(O)CCC(F)(F)C(F)(F)C(F)(F)C(F)(F)C(F)(F)C(F)(F)F	inactive	–
N=C(N)c1ccc(OCCCCCOc2ccc(C(=N)N)cc2)cc1	inactive	–
O=C(O)CCC(F)(F)C(F)(F)C(F)(F)C(F)(F)C(F)(F)F	inactive	–
O=C1c2ccc(O)c(O)c2C(=O)c2c(O)ccc(O)c21	inactive	–
C=COC(=O)C(C)(C)CCCCCC	–	31.3 µM (active)
Cc1[nH]nc2c1N=C(c1ccccc1Cl)c1cc([N+](=O)[O-])ccc1N2	inactive	–
OCC(F)(F)C(F)(F)C(F)(F)C(F)(F)C(F)(F)C(F)(F)C(F)(F)C(F)(F)C(F)(F)C(F)(F)C(F)(F)F	inactive	–
